Hits are enriched below; roughly 8.8% of the tested compounds scored in any of these assays.
HT1080 IDH1KD tx = qHTS for induction of synthetic lethality in tumor cells producing 2HG: qHTS for the HT-1080-IDH1KD cell line. HT-1080 IDH1 knockdown viability, ATP luminescence, 48 h. Potency, µM (highest dose often 46.1 µM), for the others: top-dose activity, negative = toxicity, usual class: cytotoxic. 360,000 tested, 2% active;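 also: potency is read from the fitted curve at half-maximal effect; 0% = DMSO wells and -100% = cell-free medium wells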
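CellTiter-Glo luminescence after 48 h compound exposure at 37 degrees C of IDH1-knockdown HT-1080 cells in 5% FBS RPMI. %Activity scaled between DMSO wells and cell-free media wells, with curves fitted and assigned curve classes.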
KB-3-1 cytotox = qHTS assay for MDR1-selective chemotherapeutics: Primary screen using the parental adenocarcinoma cell KB-3-1. AID 1347075, 2019. 400,000 tested, 1.4% active. Potency, µM (doses to about 46.1 µM), hits mostly cytotoxic. KB-3-1 viability, CellTiter-Glo ATP luminescence, 72 h; also: potency is read from the fitted curve at half-maximal effect; nearly all actives have a fitted effect of over 60% in size
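Using CellTiter-Glo luminescence, growth of non-resistant KB-3-1 adenocarcinoma cells is assessed 72 h after pin-tool compound addition at 37 °C. Normalized responses across the concentration series yield fitted curves.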
HT1080-NT tox = qHTS for induction of synthetic lethality in tumor cells producing 2HG: qHTS for the HT-1080-NT fibrosarcoma cell line; 360,000 tested, 1.6% active; Potency, µM (highest dose often 46.1 µM), for inactives: at the top dose activity, negative = less viability, hits mostly cytotoxic; AID 686970, 2013; HT-1080-NT fibrosarcoma viability, CellTiter-Glo ATP luminescence, 48 h;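 also: NT is the 2HG producing partner of a matched IDH1 knockdown line; potency is read from the fitted curve at half-maximal effect; 0% = DMSO-treated cells and -100% = media-only wells without cells; nearly all actives have a fitted effect of over 55% in size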
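Luminescent CellTiter-Glo readout after 48 hours of compound exposure at 37 degrees C defined viability of HT-1080-NT cells. Activity was normalized to DMSO wells and cell-free media wells; concentration-response curves were fitted and assigned curve classes.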
IL-1B inflam inh = qHTS for Inhibitors of Inflammasome Signaling: IL-1-beta AlphaLISA Primary Screen | THP-1 LPS/ATP IL-1B secretion, AlphaLISA, 16 h; hits give low values | activity change, % at 57.5 µM | 360,000 tested, 4.7% active | AID 743279, 2014; in the data active = activity change below about -50%; inconclusive = mostly about -30% to -49%
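THP-1 cells pretreated 1 hr with compounds (up to 57.5 uM final), then stimulated with LPS (250 ng/mL final) plus ATP (1.25 mM final); secreted IL-1B measured by AlphaLISA after 16 hr, decreased signal indicating inhibition.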
KB-V1 cytotox = qHTS assay for MDR1-selective chemotherapeutics: Primary screen using the drug-selected MDR subline cells KB-V1. Potency, µM (series often up to 46.1 µM), most hits filed as cytotoxic. KB-V1 MDR cells viability, CellTiter-Glo, 72 h. 400,000 tested, 3.4% active. AID 1347076, 2019; also: potency is read from the fitted curve at half-maximal effect; nearly all actives have a fitted effect of over 60% in size
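KB-V1, DMEM (no phenol red) + 10% FBS; cpd pin-transferred, titration series; 72 h, 37 degrees C; CellTiter-Glo, luminescence. Data normalized, curve-fit.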
Active calls of the source: *; i = inactive; ? = inconclusive; / = no result given; [ ] = dose if it differs, or a comment. Unless noted, calls follow the shape of the dose curve; as a rule, active = well fitted curve in the direction sought with a large enough effect; inconclusive = small, poorly fitted or top-dose-only effect, or another doubt; inactive = no such curve, though single readings can be large; an effect the other way counts as inactive or inconclusive. Unless noted, % is scaled to controls: 0 for no effect and ±100 for the full control effect.

SMILES | HT1080 IDH1KD tx | KB-3-1 cytotox | HT1080-NT tox | IL-1B inflam inh | KB-V1 cytotox
COC(=O)c1cccc(-n2sc3ccccc3c2=O)c1 | -18% | i | -21% | -101* | i
O=C(COc1ccc(-c2nnco2)cc1)NCc1ccccc1Cl | -13% | i | -13% | -1 | i
CC(=O)Nc1ccc(NC(=O)c2cc(-c3cc(C)cc(C)c3O)n[nH]2)cc1 | -11% | ? | -7% | -5 | i
CCOc1ccc(C(C)NC(=O)c2ccccc2F)cc1 (stereo not drawn) | 0% | i | 7% | 2 | 16µM*
CCOC(=O)/C=C1\SCC(=O)N1CC(=O)NC(c1ccccc1)c1ccccc1 | 9% | i | -1% | 71 | 6.5µM*
CN(C)c1nc(N/N=C\c2ccc(Cl)c([N+](=O)[O-])c2)nc(Nc2ccc(F)cc2)n1 | ? | i | ? | -90* | i
CCOc1cc(C)ccc1OCc1nnc(SCC(=O)c2cccc([N+](=O)[O-])c2)n1C | ? | i | ? | -51* | i
COc1ccc(CNC(=S)N2CCN(Cc3ccccc3)CC2)cc1 | -2% | i | -17% | -15 | 16µM*
Cc1ccc(C(=O)O/N=C\c2ccc(N3CCCCC3)c([N+](=O)[O-])c2)cc1 | 1% | ? | -14% | -7 | 7.3µM*
O=C(NCc1cccnc1)NC1(C(F)(F)F)Oc2ccc(Cl)cc2O1 (stereo not drawn) | ? | ? | -27% | 28 | 3.3µM*
Cc1ccc(S(=O)(=O)NCCc2nnc3ccc(SCc4ccccc4C)nn23)cc1 | / | i | / | / | i
CN(C)c1ccc2nc3ccc(=[N+](C)C)cc-3sc2c1 | 21µM* | ? | 7.3µM* | ? | ?
CC1=C(C(=O)N(C(C)C)C(C)C)CC(CC(=O)NCc2cccc3ccccc23)C(=O)N1CCC1=CCCCC1 (stereo not drawn) | ? | i | ? | -80* | ?
Cc1ccc(S(=O)(=O)N2CCN(CC(=O)Nc3ccc([N+](=O)[O-])cc3)CC2)cc1C | -4% | i | -6% | ? | 18µM*
CC(C)(C)c1ccc(C(=O)N2CCC(=O)N([C@H](COCc3ccccc3)Cc3ccccc3)CC2)cc1 | ? | i | ? | ? | i
Fc1ccc(CNc2nc(-c3ccccc3)nc3ccccc23)cc1 | -18% | i | ? | -62* | i
CCOCc1nc2nc(Cl)c(Cl)nc2[nH]1 | 14% | i | 13% | -7 | ?
O=C(NCc1ccccc1)C(c1ccccc1)n1c(=O)c(-c2cc3ccccc3[nH]2)nc2ccccc21 (stereo not drawn) | ? | ? | ? | 16 | ?
CCCN(CCC)CCCNC(=O)c1nn(C)c2c1CS(=O)(=O)c1ccccc1-2 | / | i | / | / | i
O=C(NCc1ccccc1)c1ccc(-c2ccc(F)cc2)o1 | -14% | i | -2% | 10 | 18µM*
CCNC(=O)COc1ccc(Br)cc1Cl | -4% | i | -2% | -21 | ?
O=C(Nc1nc([C@@H]2O[C@H](CO)[C@@H](O)[C@H](O)[C@H]2O)cs1)NC(c1ccccc1)c1ccccc1 | 11% | 18µM* | 11% | -15 | i
Cc1ccc(S(=O)(=O)N2CCN(c3ccnc4cc(Cl)ccc34)CC2)cc1 | -29% | ? | ? | -81* | i
O=c1c2ccccc2sn1-c1cc(S(=O)(=O)N2CCOCC2)ccc1N1CCCC1 | ? | i | ? | -107* | i
Cc1cc(C)c(S(C)(=O)=O)c(NN)n1 | 6% | i | 6% | -62* | i
SMILES | HT1080 IDH1KD tx | KB-3-1 cytotox | HT1080-NT tox | IL-1B inflam inh | KB-V1 cytotox
CC(C)CNC(=O)c1cccc(NC(=O)CSc2ccccc2)c1 | 13% | ? | 9% | 8 | i
CC(=O)Oc1cccc(N2C(=O)C3C4C=CC(C4)C3C2=O)c1 (stereo not drawn) | -1% | i | -2% | 2 | i
COc1ccc2nc(NC(=O)Nc3ccccc3)sc2c1 | -22% | i | ? | -60* | i
CN(C)c1ccc(-c2ccnc3c2CC(C)(C(=O)NCc2cccs2)O3)cc1 (stereo not drawn) | ? | ? | ? | 11 | i
CCN1C(=O)c2cccc3c(NC(=O)c4cccc(N5C(=O)CCC5=O)c4)ccc1c23 | 3% | i | 18% | 31 | i
Nc1nc(Sc2ccc(C(F)(F)F)cc2[N+](=O)[O-])n[nH]1 | -1% | i | -13% | -9 | i
O=C(N/N=C/c1cccc(Br)c1)c1ccc(Cn2cc(Br)cn2)o1 | -21% | i | ? | -73* | i
O=C(NCc1cccnc1)C1Cc2c(-c3ccc(Cl)cc3)ccnc2O1 (stereo not drawn) | 18µM* | ? | 5.8µM* | -27 | i
COC(=O)[C@@]12C[C@@H](CC(=O)NCc3ccc(C)o3)C(=O)N(Cc3ccccc3)C1=CCC(C)(C)C2 | -19% | i | -13% | -5 | 18µM*
FC(F)Sc1ccc(-n2c(-c3ccc(Cl)cc3)c[n+]3c2CCC3)cc1 | ? | ? | ? | ? | i
O=C(CSc1nnc(COc2ccc(F)cc2)o1)N1c2ccccc2CCc2ccccc21 | ? | i | -23% | -12 | 6.5µM*
O=C(CCn1cnc2ccccc21)N/N=C/C=C/c1ccccc1 | 0% | i | 6% | -11 | i
CCOC(=O)c1ccc(N2C(=O)c3[nH]nc(-c4ccc(OC)cc4)c3C2c2ccccc2Cl)cc1 (stereo not drawn) | / | i | / | / | i
Cc1c(C(=O)NCc2ccc(Cl)c(Cl)c2)sc(=O)n1Cc1ccc(S(=O)(=O)N(C)C)cc1 | ? | 8.2µM* | -12% | -24 | ?
COCCNC(=O)C1Cc2c(-c3ccc(NC(C)=O)cc3)ccnc2O1 (stereo not drawn) | -24% | i | -28% | 0 | i
COc1ccc(C(=O)/C=C/c2ccc(C)cc2)c(OC(=O)c2ccc([N+](=O)[O-])cc2)c1 | 11% | ? | 15% | ? | i
CCN(CC)CCn1c2c(c(SCC(=O)Nc3ccc4c(c3)OCO4)nc1=O)CCC2 | 0% | i | -1% | -28 | i
CCCSc1nsc(NC(=O)Nc2ccc(F)cc2F)n1 | 4% | ? | ? | -28 | ?
CN=c1scc(-c2ccc(F)cc2)n1/N=C/c1ccc(O)c(O)c1 | 8.2µM* | ? | ? | 50 | i
CCOC(=O)c1cnc2c(ccc3ccccc32)c1NCCCN(C)C | 21µM* | ? | ? | / | i
COc1ccc(NC(=S)N/N=C/c2ccc(F)c(F)c2)cc1 | 21µM* | ? | ? | 10 | ?
Cc1c(-c2n[nH]c(=S)n2-c2ccc(C(F)(F)F)cc2)nnn1-c1ccccc1 | 16% | i | 3% | 4 | 23µM*

Source: PubChem (National Center for Advancing Translational Sciences (NCATS))
